# An excerpt weighted towards active compounds, which were near 21% of everything screened.
# DT40 TDP1 no CPT = qHTS for Inhibitors of human tyrosyl-DNA phosphodiesterase 1 (TDP1): qHTS in cells in absence of CPT | Potency, µM (highest dose often 46.2 µM), hits mostly inhibitors | 420,000 compounds, 15% hits | DT40 Tdp1-/- hTDP1 cells, no CPT, ATP luminescence, 48 h; note: nearly all actives have a fitted effect of over 55% in size
#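 Luminescent ATP content (CellTiter-Glo) served as the growth readout. Knockout chicken DT40 cells expressing human TDP1 were exposed to compounds without camptothecin for a minimum 48 hr at 37 °C.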
# ELG1 DNA repair = inhibitors of ELG1-dependent DNA repair in HEK293T cells | 330,000 compounds, 2.3% hits | Potency, µM (doses to about 46.1 µM), actives largely listed as inhibitors | HEK293T ELG1-luciferase reporter, luminescence, 16 h; DNA damage induced by 5-fluorouridine | AID 504467; note: nearly all actives have a fitted effect of over 55% in size
#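 HEK293T cells expressing luciferase-tagged ELG1 (2,000/well) received 5-Fluorouridine plus compound or DMSO for 16 hr at 37 °C. Luciferase was read by ONE-Glo luminescence after 30 min at room temperature.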
# Gal4-VP16 FLuc = Gal4-VP16 reporter inhibition counter-screen. 310,000 compounds, 3.5% hits. Potency, µM (titrated, usually from 53.6 µM), most hits filed as inhibitors. Drosophila S2 Gal4-VP16 UAS-luciferase, luminescence, 20 h;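 note: Gal4-VP16 expression switched on by copper sulfate through the metallothionein promoter; nearly all actives have a fitted effect of over 50% in size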
# RORgamma inh = inhibitors of mouse ROR gamma transcriptional activity; Drosophila S2 Gal4-RORgamma UAS-luciferase reporter, 20 h; Potency, µM (doses to about 53.6 µM), usual class: inhibitors; AID 2551; 310,000 compounds, 5.4% hits; P51450; note: nearly all actives have a fitted effect of over 60% in size
# Target sequence (P51450 whole entry, looked up, the tested form may be a part): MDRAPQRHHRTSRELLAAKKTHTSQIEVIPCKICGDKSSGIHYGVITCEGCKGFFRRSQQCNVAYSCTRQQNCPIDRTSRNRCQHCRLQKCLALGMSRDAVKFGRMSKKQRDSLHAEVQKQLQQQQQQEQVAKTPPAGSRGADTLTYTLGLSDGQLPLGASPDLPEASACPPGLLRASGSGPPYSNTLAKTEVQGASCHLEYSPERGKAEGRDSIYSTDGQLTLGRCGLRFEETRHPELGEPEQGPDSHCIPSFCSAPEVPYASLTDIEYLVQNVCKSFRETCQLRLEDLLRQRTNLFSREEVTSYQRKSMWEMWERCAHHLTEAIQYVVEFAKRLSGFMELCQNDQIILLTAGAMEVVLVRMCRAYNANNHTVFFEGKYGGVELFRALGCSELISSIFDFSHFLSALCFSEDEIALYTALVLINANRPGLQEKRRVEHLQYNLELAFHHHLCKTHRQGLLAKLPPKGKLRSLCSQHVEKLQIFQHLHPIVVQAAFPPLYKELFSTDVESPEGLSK
#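 Using a luciferase readout, inhibitors were identified by reduced reporter activity in Drosophila cells coexpressing a copper-inducible Gal4–ROR gamma fusion and UAS-driven Photinus luciferase, incubated 20 hr after 700 uM copper sulfate.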
# IL1B secr inh = blocks inflammasome-driven IL-1 beta release | THP-1 LPS/ATP IL-1B secretion, AlphaLISA, 16 h; active compounds read low | activity change, % at 57.5 µM | 360,000 compounds, 4.7% hits | AID 743279; in the data active = activity change below about -50%; inconclusive = mostly about -30% to -49%
#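 Secreted IL-1B measured by AlphaLISA bead assay after 16 h compound exposure of THP-1 cells; compounds (final up to 57.5 uM) added 1 h before LPS (250 ng/mL) and ATP (1.25 mM) stimulation; lower signal means less secretion.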
# DT40 TDP1 CPT = DT40-hTDP1 cell growth loss with CPT; 420,000 compounds, 12% hits; Potency, µM (highest dose often 46.2 µM), most hits filed as inhibitors; chicken DT40 Tdp1-/-;hTDP1 cells + 20 nM CPT, ATP luminescence, 48 h; note: nearly all actives have a fitted effect of over 55% in size
#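 Cell growth measured by CellTiter-Glo luminescence after a minimum 48 h, 37 C compound exposure with 20 nM CPT in Tdp1-knockout DT40 cells stably expressing hTDP1, seeded 400/well; qHTS titration format.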
# A number is an active result; – = inactive; ? = inconclusive; · = no result given; [ ] = dose if it differs, or a comment. Unless noted, calls come from the whole dose curve; as a rule, active = well fitted curve in the direction sought with a large enough effect; inconclusive = small, poorly fitted or top-dose-only effect, or another doubt; inactive = no such curve, though single readings can be large; an effect the other way counts as inactive or inconclusive.
SMILES,DT40 TDP1 no CPT,ELG1 DNA repair,Gal4-VP16 FLuc,RORgamma inh,IL1B secr inh,DT40 TDP1 CPT
CCc1cccc(Nc2ncnc3onc(-c4ccc(F)cc4)c23)c1,16µM,·,·,·,·,23µM
CCc1ccc(NS(=O)(=O)c2[nH]ncc2C(=O)OC)cc1,?,·,·,·,·,–
Cc1ccc(-c2nnc(Nc3ccc(C(=O)N(C)C)cc3)c3ccccc23)cc1S(=O)(=O)NCC1CCCO1 (configuration not stated),23.1µM,20.6µM,–,–,–,14.6µM
CCCCc1nnc(NC(=O)C2CC(=O)N(c3ccc4c(c3)OCCO4)C2)s1 (configuration not stated),–,–,–,–,–,–
COc1ccc(S(=O)(=O)CC(=O)c2cc3cc(Br)ccc3oc2=O)cc1,12µM,–,?,–,–,?
CCCCc1nn2c(=O)cc(COC(=O)CNC(=O)COc3ccc(C)cc3)nc2s1,–,·,·,·,·,–
COc1cccc(CN(C)C(=O)c2cc(COc3ccc(-n4cncn4)cc3)on2)c1,18.4µM,?,–,?,–,20.6µM
O=C(Nc1nccs1)c1csc([C@H]2C[C@H](O)[C@@H](CO)O2)n1,–,·,·,·,–,–
COc1ccc(-c2c(-c3ccc(OC)c(C)c3O)n[nH]c2C)cc1,?,–,11.2µM,11.2µM,?,?
CCCCN1CC(COCc2ccccc2)Oc2cccc(OCc3ccc(OC)cc3)c2S1(=O)=O (configuration not stated),4.1µM,·,·,·,–,5.8µM
CCOC(=O)c1nn(-c2ccccc2Cl)c(=O)cc1OCC(=O)Nc1cccc(OC)c1,–,–,·,·,–,–
COCCNC(=O)C1(C)CCN(C(=O)c2nc(C)oc2C)C1 (configuration not stated),–,·,·,·,–,–
CCCCCC(=O)Nc1cccc(-c2nc3ncccc3o2)c1,–,–,–,–,-99.0,–
COc1ccc(N2CCN(C(=O)c3oc4ccccc4c3NC(=O)CCc3cc(OC)no3)CC2)cc1,–,–,–,–,–,?
COc1cc(Br)cc(/C=N/NC(=O)Cc2ccc(C(F)(F)F)cc2[N+](=O)[O-])c1O,2.59µM,–,0.355µM,0.141µM,–,1.84µM
CCOC(=O)c1[nH]c2ccc(OC)cc2c1NC(=O)CN1CCc2ccccc2C1,16µM,16µM,–,–,?,26µM
CC1=CC(C)[C@H](/C=N/n2c(=O)[nH]c3c([nH]c4ccc(C)cc43)c2=O)C(C)C1 (some centres not stated),13µM,–,–,–,–,8.2µM
COc1ccc(Cl)cc1NC(=O)CN(C)C(C)C(=O)NC(=O)NC1CCCCC1 (configuration not stated),18.4µM,?,·,·,?,?
Cc1ccn2c(=O)c(C(=O)NCCc3ccccc3)c(O)nc2c1,23.1µM,·,·,·,·,?
CCOc1ccc(S(=O)(=O)c2c[nH]c3ccccc3c2=O)cc1,?,–,–,–,–,–
Nc1nc(Cl)nc2c1ncn2C1OC(CO)C(O)C1F (configuration not stated),·,·,?,–,·,·
NS(=O)(=O)c1ccc(CCNC(=O)c2ccc3c(c2)N(Cc2ccccc2)CCS3)cc1,–,–,–,–,–,–
COc1ccc2oc(=O)cc(CN3CCN(Cc4ccc(OC)c(OC)c4OC)CC3)c2c1,?,–,–,–,-54.0,?
COc1ccc2c(c1)OC(O)(C(F)(F)F)CC2=O (configuration not stated),–,–,–,–,–,–
CCCCCCCCCCCCCCCC[N+](C)(C)CCN(Cc1ccc(OC)cc1)c1ncccn1,2.5µM,?,?,–[2.98 µM],–,4µM
SMILES,DT40 TDP1 no CPT,ELG1 DNA repair,Gal4-VP16 FLuc,RORgamma inh,IL1B secr inh,DT40 TDP1 CPT
Cc1ccc(/C(N)=N/OC(=O)c2ccc3c(c2)OCO3)cc1,?,?,?,?,–,–
COc1ccc(C2c3[nH]c4ccccc4c3C[C@H]3C(=O)N(C4CCN(Cc5ccccc5)CC4)CC(=O)N23)c(OC)c1 (some centres not stated),15µM,–,–,–,–,?
O=S(=O)(Nc1nc2n(n1)C(c1ccccc1)C=C(c1ccc(Cl)cc1)N2)c1ccccc1 (configuration not stated),–,·,·,·,·,–
CCN(CC)c1nc(N(CC)CC)[nH]c(=O)n1,–,·,·,·,–,–
O=C(Cc1ccccc1)NC(=S)Nc1ccc2oc(-c3ccccc3)nc2c1,·,?,7.08µM,7.08µM,·,·
O=C(NC1CCCC1)C1C(c2ccc(C(F)(F)F)cc2)=Nc2ccccc2N1C(=O)c1cccc2ccccc12 (configuration not stated),?,·,·,·,–,?
CCCCNC(=O)CN1CCN(c2ncc(NC(=O)c3ccc(Cl)cc3)cc2C(=O)O)CC1,–,·,·,·,·,–
Cc1cccc(N2CCN(S(=O)(=O)c3cn(C)c(C)n3)CC2)c1C,–,·,·,·,·,–
O=C1NC(=O)C2C3C=CC(C3)C12 (configuration not stated),·,·,–,–,·,·
CC(/C=C1\SC(=O)N(CC(=O)Nc2cccc(O)c2)C1=O)=C\c1ccccc1,?,–,–,–,-57,–
O=C(Nc1ccc2c(c1)OCO2)c1ccc2sc([C@H]3C[C@H](O)[C@@H](CO)O3)nc2c1,–,·,·,·,–,–
Nc1c(C(=O)Nc2ccc(Br)cc2)sc2nc(-c3ccncc3)ccc12,?,·,·,·,·,–
CC1=C(C(=O)Nc2cccnc2)C(c2ccc(F)cc2)n2nc(SCc3ccccc3F)nc2N1 (configuration not stated),–,·,·,·,·,–
CCN(Cc1ccncc1)C(=O)c1cc(COc2ccc(C)c(C)c2)on1,?,–,?,–,-53,–
COc1ccc(NC(=S)NCCCc2ccccc2)cc1,?,–,13µM,3.5µM,–,?
CCCOc1ccc(C(O)(CCC)CCN2CCCCC2)cc1 (configuration not stated),23µM,–,–,–,–,21µM
COc1ccc(N2C(=O)CC(Sc3n[nH]c(-c4cccc(C)c4)n3)C2=O)cc1 (configuration not stated),3.7µM,?,?,–,–,0.92µM
O=C(Nc1ccc2oc(-c3ccc(Cl)cc3)nc2c1)c1ccc2ccccc2c1,–,·,·,·,·,–
Cc1ccc(NC(=O)Cn2nnc(C(=O)NCc3ccc4c(c3)OCO4)c2N)cc1Cl,–,·,·,·,·,–

# Compound activity from PubChem BioAssay.
